The first assay deals with T1, cAMP-dependent protein kinase catalytic subunit PRKX (Homo sapiens) (UniProt P51817).
T1 sequence (whole entry): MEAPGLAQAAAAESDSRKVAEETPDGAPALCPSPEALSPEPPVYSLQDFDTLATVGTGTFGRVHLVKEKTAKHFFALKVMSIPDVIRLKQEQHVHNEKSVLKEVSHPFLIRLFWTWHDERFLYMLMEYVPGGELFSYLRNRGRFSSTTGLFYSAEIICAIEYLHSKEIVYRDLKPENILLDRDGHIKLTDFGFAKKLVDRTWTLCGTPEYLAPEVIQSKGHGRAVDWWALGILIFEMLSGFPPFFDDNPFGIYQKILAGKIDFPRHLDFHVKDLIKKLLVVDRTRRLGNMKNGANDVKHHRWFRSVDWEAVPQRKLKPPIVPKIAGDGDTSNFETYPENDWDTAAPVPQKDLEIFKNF
The following applies: at 1 µM.
Usually inhibition stands for the change of the read-out against control, counted positive when it falls. For `CS(=O)(=O)CCNCc1nc(-c2ccc3ncnc(Nc4ccc(OCc5cccc(C(F)(F)F)c5)cc4)c3c2)cs1`, the inhibition is -0.71%.
Still for that read-out and setting: in the case of `Nc1nccc(-c2c(-c3ccc(F)cc3)ncn2CCCN2CCOCC2)n1` it was 5.13%; in that of `NS(=O)(=O)c1ccc(Nc2cc(-c3cccc(O)c3)n[nH]2)cc1`, 2.25%.
Same read-out and setting: in the case of `NS(=O)(=O)c1cccc(Nc2cc(-c3ccc(F)cc3)n[nH]2)c1` it was 9.4%; in that of `Cc1ccc2c(-c3ccnc(Nc4ccc5c(c4)OCCO5)n3)c(-c3ccc(C(F)(F)F)cc3)nn2n1`, 6.18%; in that of `Cc1cc(O)cc(C)c1/C=C/c1cncc(C(=O)N(C)C)c1`, 0.5%.
Still for that read-out and setting: in the case of `CN(C)c1cc2c(Nc3ccc4c(cnn4Cc4ccccc4)c3)ncnc2cn1` it was 0.84%.
For `COC(=O)c1ccc2c(c1)C(=Cc1cc(Br)c(O)c(Br)c1)C(=O)N2`, the inhibition was determined as 1.86%.
Still for that read-out and setting: in the case of `Nc1nccc(-c2c(-c3ccc(F)cc3)nn3cc(C(F)(F)F)ccc23)n1` it was -0.61%.
Regarding `COc1cccc(-n2nc(C)c3c(N/N=C(\C)c4ccncc4)ncnc32)c1`, the inhibition is -1.17%.
For `Cc1cc(Cl)cc2c1NC(=O)C2=NNc1ccc(S(N)(=O)=O)cc1`, the inhibition worked out at 3.22%.
On the same count and under the same terms, in the case of `Cc1ccc(O)cc1Nc1ccnc2ccc(S(C)(=O)=O)cc12` it was 4.14%.
As to `COc1cccc(-n2ncc3c(N/N=C/c4ccc(S(C)(=O)=O)cc4)ncnc32)c1`, the inhibition was determined as 1.61%.
`NS(=O)(=O)c1ccc(-c2cc3ccncc3cc2OCc2ccccc2)cc1`: the inhibition stood at 1.52%.
Same read-out and setting: in the case of `Cc1ccc2c(c1)/C(=N/Nc1ccc(S(N)(=O)=O)cc1)C(=O)N2` it was -2.35%; in that of `CCCN1CCCC(c2ccc(Nc3nc(Nc4cc(F)ccc4C(N)=O)c4cc[nH]c4n3)c(OC)c2)C1` (stereo unspecified), 0.52%.
Same read-out and setting: in the case of `COC(=O)c1cncc(/C=C/c2c(C)cc(O)cc2C)c1` it was 3.76%; in that of `Cc1ccc(Nc2ccnc(Nc3cccc(C(N)=O)c3)n2)cc1O`, 2.66%; in that of `Nc1ccc(C#Cc2cncnc2Nc2ccc(OCc3cccc(F)c3)c(Cl)c2)cc1`, 1.72%.
Same read-out and setting: in the case of `CN(C)C(=O)O[C@@H]1CN[C@@H](C#Cc2cc3ncnc(Nc4ccc(OCc5cccc(F)c5)c(Cl)c4)c3s2)C1` it was -1.92%.
Regarding `NS(=O)(=O)c1ccc(N/N=C2\C(=O)Nc3ccc(Cl)cc32)cc1`, the inhibition is 7.86%.
Regarding `Cc1nc(-c2ccccc2)n2nc(NCCCN3CCOCC3)ncc12`, the inhibition stood at 1.01%.
Still for that read-out and setting: in the case of `CCOc1nccc2c1nc(-c1nonc1N)n2CC` it was 2.76%.
Still for that read-out and setting: in the case of `O=S(=O)(CCOCc1ccc(-c2ccc3ncnc(Nc4ccc(OCc5cccc(F)c5)c(Cl)c4)c3c2)o1)c1ccccc1` it was 1.09%; in that of `NC(=O)c1cccc(Nc2nccc(Nc3cccc(F)c3)n2)c1`, 0.35%.
For `C[C@@H](Oc1cc(-n2cnc3ccc(OCC4CCN(C)CC4)cc32)sc1C(N)=O)c1ccccc1C(F)(F)F`, the inhibition is -1.15%.
Still for that read-out and setting: in the case of `FC(F)(F)c1ccc(-c2nn3ncccc3c2-c2ccnc(Nc3ccc4c(c3)OCCO4)n2)cc1` it was 8.53%; in that of `Cc1cc(-c2ccccn2)cc(C)c1/C=C/c1cncc(-c2nn[nH]n2)c1`, 2.53%; in that of `COc1ccc2ncnc(Nc3ccc(OCc4ccccc4)cc3)c2c1`, 1.9%.
On to `CN(C)CCCn1c(-c2nonc2N)nc2cnccc21`, for which the inhibition was determined as 3.97%.
Turning to `[O-][S+]1CCN(Cc2ccc(-c3ccc4ncnc(Nc5ccc(OCc6ccccc6)c(Cl)c5)c4c3)o2)CC1`, the inhibition was determined as 1.17%.
The same measure, in the same setting: in the case of `OCc1ccc(-c2nc(-c3ccccn3)c(-c3ccc4c(c3)OCO4)[nH]2)cc1` it was 0.61%; in that of `COc1cc(Nc2nccc(-c3cnn4ncccc34)n2)cc(OC)c1`, 0.29%.

The target of a further assay is Rho-associated protein kinase 1 (Homo sapiens) (UniProt Q13464). As to conditions: at 0.1 µM.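 Further: values are mean percent inhibition of ROCK1.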
Sequence of Rho-associated protein kinase 1 (Homo sapiens) (Q13464 2-1354 limits assumed): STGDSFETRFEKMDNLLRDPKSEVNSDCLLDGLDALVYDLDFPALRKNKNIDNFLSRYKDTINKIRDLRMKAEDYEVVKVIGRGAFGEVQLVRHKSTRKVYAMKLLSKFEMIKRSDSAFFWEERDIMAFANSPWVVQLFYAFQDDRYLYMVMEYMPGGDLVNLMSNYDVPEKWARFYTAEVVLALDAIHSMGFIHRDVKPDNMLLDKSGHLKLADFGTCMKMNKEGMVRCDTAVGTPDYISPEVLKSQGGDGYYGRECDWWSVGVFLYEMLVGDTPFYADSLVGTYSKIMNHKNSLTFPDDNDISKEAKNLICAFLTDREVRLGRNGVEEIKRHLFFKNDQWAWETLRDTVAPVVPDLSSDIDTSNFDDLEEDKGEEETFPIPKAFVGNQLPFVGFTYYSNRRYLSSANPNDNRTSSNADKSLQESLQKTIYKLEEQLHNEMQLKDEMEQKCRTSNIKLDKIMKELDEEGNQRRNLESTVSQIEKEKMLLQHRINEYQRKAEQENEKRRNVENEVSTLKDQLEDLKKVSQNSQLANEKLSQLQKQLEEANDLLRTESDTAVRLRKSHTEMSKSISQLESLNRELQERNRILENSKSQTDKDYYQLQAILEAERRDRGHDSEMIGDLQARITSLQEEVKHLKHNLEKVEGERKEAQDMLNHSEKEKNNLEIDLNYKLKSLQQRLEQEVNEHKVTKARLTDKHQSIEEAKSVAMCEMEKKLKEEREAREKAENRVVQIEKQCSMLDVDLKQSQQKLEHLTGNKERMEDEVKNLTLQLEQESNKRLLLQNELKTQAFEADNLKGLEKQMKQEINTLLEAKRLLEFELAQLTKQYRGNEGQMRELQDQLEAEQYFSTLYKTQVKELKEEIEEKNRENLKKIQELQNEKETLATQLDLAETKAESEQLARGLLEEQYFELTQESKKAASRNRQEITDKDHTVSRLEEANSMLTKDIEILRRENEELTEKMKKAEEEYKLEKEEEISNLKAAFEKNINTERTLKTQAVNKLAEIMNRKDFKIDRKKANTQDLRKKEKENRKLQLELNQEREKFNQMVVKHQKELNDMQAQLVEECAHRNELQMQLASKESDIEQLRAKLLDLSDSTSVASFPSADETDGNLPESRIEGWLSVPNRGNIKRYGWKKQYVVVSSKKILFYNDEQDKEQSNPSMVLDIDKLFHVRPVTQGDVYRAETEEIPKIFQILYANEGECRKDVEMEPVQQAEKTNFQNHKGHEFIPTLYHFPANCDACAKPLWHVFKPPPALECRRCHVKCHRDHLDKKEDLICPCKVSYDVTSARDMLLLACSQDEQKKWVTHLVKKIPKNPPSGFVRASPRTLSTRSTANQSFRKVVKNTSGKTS
In the case of `CS(=O)(=O)CCNCc1nc(-c2ccc3ncnc(Nc4ccc(OCc5cccc(C(F)(F)F)c5)cc4)c3c2)cs1`, the inhibition was -0.53%.
The same measure, in the same setting: in the case of `Nc1nccc(-c2c(-c3ccc(F)cc3)ncn2CCCN2CCOCC2)n1` it was 2.49%; in that of `NS(=O)(=O)c1ccc(Nc2cc(-c3cccc(O)c3)n[nH]2)cc1`, 1.47%.
The same measure, in the same setting: in the case of `NS(=O)(=O)c1cccc(Nc2cc(-c3ccc(F)cc3)n[nH]2)c1` it was 1.22%; in that of `Cc1ccc2c(-c3ccnc(Nc4ccc5c(c4)OCCO5)n3)c(-c3ccc(C(F)(F)F)cc3)nn2n1`, 0.76%; in that of `Cc1cc(O)cc(C)c1/C=C/c1cncc(C(=O)N(C)C)c1`, 0.55%.
On the same count and under the same terms, in the case of `CN(C)c1cc2c(Nc3ccc4c(cnn4Cc4ccccc4)c3)ncnc2cn1` it was 0.25%; in that of `COC(=O)c1ccc2c(c1)C(=Cc1cc(Br)c(O)c(Br)c1)C(=O)N2`, 2.01%.
As to `Nc1nccc(-c2c(-c3ccc(F)cc3)nn3cc(C(F)(F)F)ccc23)n1`, the inhibition was -0.4%.
Still for that read-out and setting: in the case of `COc1cccc(-n2nc(C)c3c(N/N=C(\C)c4ccncc4)ncnc32)c1` it was -1.53%; in that of `Cc1cc(Cl)cc2c1NC(=O)C2=NNc1ccc(S(N)(=O)=O)cc1`, 0.02%; in that of `Cc1ccc(O)cc1Nc1ccnc2ccc(S(C)(=O)=O)cc12`, 1.34%.
In the case of `COc1cccc(-n2ncc3c(N/N=C/c4ccc(S(C)(=O)=O)cc4)ncnc32)c1`, the inhibition turned out to be 0.21%.
On to `NS(=O)(=O)c1ccc(-c2cc3ccncc3cc2OCc2ccccc2)cc1`, for which the inhibition was determined as 0.19%.
On the same count and under the same terms, in the case of `Cc1ccc2c(c1)/C(=N/Nc1ccc(S(N)(=O)=O)cc1)C(=O)N2` it was 0.97%.
The same measure, in the same setting: in the case of `CCCN1CCCC(c2ccc(Nc3nc(Nc4cc(F)ccc4C(N)=O)c4cc[nH]c4n3)c(OC)c2)C1` (stereo unspecified) it was 22.5%; in that of `COC(=O)c1cncc(/C=C/c2c(C)cc(O)cc2C)c1`, 0.77%.
Consider `Cc1ccc(Nc2ccnc(Nc3cccc(C(N)=O)c3)n2)cc1O`, for which the inhibition turned out to be 0.56%.
The same measure, in the same setting: in the case of `Nc1ccc(C#Cc2cncnc2Nc2ccc(OCc3cccc(F)c3)c(Cl)c2)cc1` it was 0.74%.
Same read-out and setting: in the case of `CN(C)C(=O)O[C@@H]1CN[C@@H](C#Cc2cc3ncnc(Nc4ccc(OCc5cccc(F)c5)c(Cl)c4)c3s2)C1` it was -0.58%; in that of `NS(=O)(=O)c1ccc(N/N=C2\C(=O)Nc3ccc(Cl)cc32)cc1`, 0.31%.
Same read-out and setting: in the case of `Cc1nc(-c2ccccc2)n2nc(NCCCN3CCOCC3)ncc12` it was 0.46%; in that of `CCOc1nccc2c1nc(-c1nonc1N)n2CC`, 2.91%.
With `O=S(=O)(CCOCc1ccc(-c2ccc3ncnc(Nc4ccc(OCc5cccc(F)c5)c(Cl)c4)c3c2)o1)c1ccccc1`, the inhibition stood at 1.34%.
In the case of `NC(=O)c1cccc(Nc2nccc(Nc3cccc(F)c3)n2)c1`, the inhibition is 0.28%.
On the same count and under the same terms, in the case of `C[C@@H](Oc1cc(-n2cnc3ccc(OCC4CCN(C)CC4)cc32)sc1C(N)=O)c1ccccc1C(F)(F)F` it was 0.29%.
On the same count and under the same terms, in the case of `FC(F)(F)c1ccc(-c2nn3ncccc3c2-c2ccnc(Nc3ccc4c(c3)OCCO4)n2)cc1` it was 1.44%.
The same measure, in the same setting: in the case of `Cc1cc(-c2ccccn2)cc(C)c1/C=C/c1cncc(-c2nn[nH]n2)c1` it was 2.04%; in that of `COc1ccc2ncnc(Nc3ccc(OCc4ccccc4)cc3)c2c1`, -0.05%; in that of `CN(C)CCCn1c(-c2nonc2N)nc2cnccc21`, 5.96%.
`[O-][S+]1CCN(Cc2ccc(-c3ccc4ncnc(Nc5ccc(OCc6ccccc6)c(Cl)c5)c4c3)o2)CC1`: the inhibition was determined as 0.9%.
Still for that read-out and setting: in the case of `OCc1ccc(-c2nc(-c3ccccn3)c(-c3ccc4c(c3)OCO4)[nH]2)cc1` it was 1.43%; in that of `COc1cc(Nc2nccc(-c3cnn4ncccc34)n2)cc(OC)c1`, 0.75%.

For the origin of these results see ChEMBL document CHEMBL1961873, “Compounds: GSK PKIS; Assays: Nanosyn kinase panel” (2012).
